Results on 14 compounds are retold here after the antibiotic and cytotoxicity screens of Wong et al. (2023).

The campaign covered roughly 39,000 compounds. About 1,500 (3.8%) were called active. The full list was thinned out, with actives kept by preference.

For this assay, the system named is HSkMC (human skeletal muscle cells). The assay can be described thus: cytotoxicity call (relative viability < 0.9). The settings on record: 10 µM.
Take `Cc1noc(C)c1NC(=O)Nc1cccc2c1O[C@H](CN(C)Cc1ccc(C(F)(F)F)cc1)[C@H](C)CN([C@@H](C)CO)C2=O`: the cytotoxicity call was “inactive”.

For `COc1ccc(CN(C)C[C@H]2Oc3ccc(NC(=O)CCN4CCOCC4)cc3CC(=O)N([C@@H](C)CO)C[C@@H]2C)cc1`, the cytotoxicity call was “inactive”.

In the case of `C[C@H](CO)N1C[C@H](C)[C@H](CN(C)Cc2ccc(C(=O)O)cc2)Oc2ccc(NC(=O)c3ccncc3)cc2CC1=O`, the cytotoxicity call was “inactive”.

As to `COc1ccc(S(=O)(=O)Nc2ccc3c(c2)C(=O)N([C@H](C)CO)C[C@@H](C)[C@@H](CN(C)Cc2ccc(C(F)(F)F)cc2)OCCCC[C@H](C)O3)cc1`, the cytotoxicity call is “inactive”.

For `O=C(N[C@@H](c1ccccc1)c1ccc2ccccc2n1)C1CCN(CCOc2ccc(Cl)cc2)CC1`, the cytotoxicity call is “inactive”.

Take `C[C@@H]1CN([C@@H](C)CO)C(=O)Cc2cc(NC(=O)Nc3ccc(C(F)(F)F)cc3)ccc2O[C@@H]1CN(C)CC1CCCCC1`: the cytotoxicity call was “inactive”.

On to `C=CCOC(=O)[C@H]1[C@@H]2C(=O)O[C@@H](c3ccccc3)[C@@H](c3ccccc3)N2[C@@H](c2ccc(OCCOC(=O)[C@H]3C[C@H]4C(=O)N[C@@H](Cc5ccccc5)C(=O)N4[C@H]3c3cccc(OCCO)c3)cc2)[C@]12C(=O)Nc1ccc(I)cc12`, for which the cytotoxicity call is “inactive”.

As to `C[C@H]1CN([C@@H](C)CO)C(=O)c2cc(NC(=O)Cc3cn(C)c4ccccc34)ccc2O[C@@H]1CN(C)Cc1ccc(Oc2ccccc2)cc1`, the cytotoxicity call is “active”.

For `CCS(=O)(=O)N1CC[C@H]2[C@H](CC1)S(=O)(=O)CCN2C(=O)c1ccccc1`, the cytotoxicity call was “inactive”.

In the case of `C=C(NC(=O)C(=C)NC(=O)c1csc(C2=N[C@@H]3c4csc(n4)[C@@H]4NC(=O)c5csc(n5)[C@H](C(C)(O)[C@@H](C)O)NC(=O)[C@H]5CSC(=N5)/C(=C/C)NC(=O)[C@H]([C@@H](C)O)NC(=O)c5csc(n5)[C@]3(CC2)NC(=O)[C@@H](C)NC(=O)C(=C)NC(=O)[C@@H](C)NC(=O)[C@@H]([C@H](C)CC)N[C@H]2C=Cc3c([C@@H](C)O)cc(nc3[C@@H]2O)C(=O)O[C@H]4C)n1)C(N)=O` (stereo not given in full), the cytotoxicity call was “inactive”.

Consider `Cc1noc(C)c1NC(=O)Nc1cccc2c1O[C@@H](CN(C)Cc1ccc(Oc3ccccc3)cc1)[C@@H](C)CN([C@H](C)CO)C2=O`, for which the cytotoxicity call was “inactive”.

Consider `C[C@@H]1CCCCO[C@H](CN(C)S(C)(=O)=O)[C@@H](C)CN([C@H](C)CO)C(=O)c2cc(NS(=O)(=O)c3cccs3)ccc2O1`, for which the cytotoxicity call is “inactive”.

As to `Cc1ccc(S(=O)(=O)Nc2ccc3c(c2)C(=O)N([C@@H](C)CO)C[C@@H](C)[C@H](CN(C)Cc2ccc(Cl)c(Cl)c2)OCCCC[C@@H](C)O3)cc1`, the cytotoxicity call was “inactive”.

`CN(C)C(=O)c1cccc(-c2ccc3n(c2=O)C[C@H]2[C@H](CO)[C@@H](C(=O)NCC4CC4)N[C@@H]32)c1`: the cytotoxicity call is “inactive”.
